Only some compounds are listed: those with a hit (about 4.1% of all), similar ones and a draw of the others.
Peg3 promoter: Peg3 promoter activity inhibition. HeLa PEG-Prom luciferase reporter, luminescence, overnight. inhibition, % at 20 µM. hit rate 1.7% among 360,000. AID 588405;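 active means inhibition of at least 50% at 20 µM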
TRPM1 prom inh: reduces MITF-dependent TRPM1 promoter luciferase signal. SK-MEL-5 TRPM1 promoter luciferase, 24 h. inhibition, % at 12.5 µM. hit rate 0.83% among 330,000;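 active means mean inhibition across replicates of 60% or more, whatever share of single replicates reaches that level; inconclusive means some that reach 60%, reason not given; inactive means mean inhibition across replicates below 60%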
Shn3 inh set2: Schnurri-3 reporter inhibition in Clone20 osteoblasts; AID 588674; Clone20 osteoblast Shn3 3'UTR firefly luciferase, 24 h; inhibition, % at 12.5 µM; hit rate 0.52% among 360,000;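 active means mean inhibition of at least 75% with every replicate also reaching 75%; inconclusive means mean inhibition at least 75% but some replicate below; inactive means mean inhibition below 75%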;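 further: 0% = median of neutral control wells and 100% = pilot-screen positive control compound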
EBV LMP1 NFkB: Epstein-Barr LMP1 NF-kappaB reporter inhibition; LMP1-induced NF-kappaB luciferase reporter cells, luminescence; inhibition, % at 12.5 µM; hit rate 0.69% among 350,000; AID 504558; in the data active means inhibition above about 41%; inconclusive means no clear call, values can overlap the other calls;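 further: 0% = neutral control wells and 100% = reference inhibitor control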
TROY NFkB inh: TROY signaling inhibition. Q293 LMP1-TROYcd NF-kB luciferase reporter, 4 h. inhibition, % at 10 µM. hit rate 0.98% among 360,000. AID 1347056;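 active means compounds whose plate-normalised and pattern-corrected inhibition of the luciferase reporter signal at the single screening dose is 50% or more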
TWEAK Fn14 block: inhibitors of TWEAK-Fn14 interaction signaling. inhibition, % at 10 µM. hit rate 2% among 360,000. TWEAK-stimulated Fn14 reporter cells, luciferase luminescence, 8 h; in the data active means inhibition above about 50%
Numbers without * were called inactive; ? = inconclusive; . = no result given.

SMILES	Peg3 promoter	TRPM1 prom inh	Shn3 inh set2	EBV LMP1 NFkB	TROY NFkB inh	TWEAK Fn14 block
C/C(=N\Nc1cccc2cccnc12)c1ccc(N)cc1	-262	-11	-44	-38	62*	50
C=C1CC2C(=O)N(Cc3cc(OC)ccc3OC)C(C(=O)OCC)(C(=O)OCC)C1N2C(=O)OC(C)(C)C (stereo unspecified)	13	1	1	-4	7	1
O=C(NCCc1csc(-c2cccnc2)n1)c1cccc2ccccc12	6	-6	-25	89*	-5	-8
Cc1ccc(-c2c(C)sc(NC(=O)C3C4CCC(O4)C3C(=O)O)c2C(=O)OC(C)C)cc1 (stereo unspecified)	10	8	3	-1	-5	-7
CCOc1ccc(C(CCc2ccccc2)NC(=O)c2ccccc2)cc1OCC (stereo unspecified)	13	6	-1	1	5	-12
CCCCCCCCNCCS(=O)(=O)NCCCCCCCC	95*	29	13	1	9	4
CCN(CC)CCNc1ccc(C)c2sc3ccc(O)cc3c(=O)c12	98*	85*	30	38	-91	-194
c1cc(N2CCOCC2)ccc1-c1ccc2nncn2c1	8	.	-22	.	86*	90*
COc1ccc(CC(N)c2csc(NC(=O)CCc3ccccc3)n2)cc1 (stereo unspecified)	33	.	-18	.	27	7
O=C(CCCn1c(=S)[nH]c2cc3c(cc2c1=O)OCO3)N1CCN(c2ccccc2)CC1	15	5	1	0	8	13
COc1ccccc1CNC(=O)CCc1cn(C)c2ccccc12	-19	20	12	74*	-10	-3
CN(C)S(=O)(=O)c1cccc(-c2nnc(SCC(=O)NCCCCCC(=O)O)n2-c2ccc(F)cc2)c1	-31	-5	2	-5	4	4
O=C(CNC(=O)c1ccc(Br)o1)NNC(=O)c1ccccc1F	9	-8	10	1	5	-4
CCc1nc2ccc(C(=O)NCCCN3CCN(c4ccc(F)cc4)CC3)cc2nc1CC	18	5	55	-9	-14	8
COc1ccc(CNC(=O)C2CCN(S(=O)(=O)c3cccc4nsnc34)CC2)cc1	-4	-1	3	0	3	-13
Cc1cccc(C(=O)NCC(=O)NC(C)CCc2ccccc2)c1 (stereo unspecified)	15	17	-1	7	1	14
Cn1c(=O)[nH]c2nnc(-c3ccc(Cl)c(Cl)c3)nc2c1=O	-52	6	-56	12	4	57*
Cc1nc(Nc2nc3c(c(=O)[nH]2)CCC3)nc2ccccc12	86*	15	-22	-20	-36	69*
O=C(Nc1cccc2ncccc12)c1ccc([N+](=O)[O-])o1	51*	46	20	-28	13	18
CC(C)(C)c1cc(=O)[nH]c(SCc2ccccc2Cl)n1	7	8	6	5	54*	-5
COCCNc1nnc(SC(C)C(=O)Nc2ccc(-c3nc4ccc(C)cc4s3)cc2)s1 (stereo unspecified)	-264	-65	-31	-12	-6	50
Cc1ccc(C(=O)Nc2nc3ccccc3s2)s1	-181	-51	-4	-52	10	69*
C/C(=N\Nc1nc2ccccc2[nH]1)c1ccc(Cl)s1	-133	3	-3	43*	-51	6
Cc1ccc2[nH]c3c(N4CCc5ccccc5C4)ncnc3c2c1	-101	19	82	26	32	63*
COC(=O)C1=NNC(C(=O)OC)C1c1ccccc1 (stereo unspecified)	12	2	2	84*	-12	17
SMILES	Peg3 promoter	TRPM1 prom inh	Shn3 inh set2	EBV LMP1 NFkB	TROY NFkB inh	TWEAK Fn14 block
O=C1C(Cl)=C(NCCCO)C(=O)c2ccccc21	-12	84*	4	-3	-26	-23
CCOC(=O)C(NCCc1ccccc1F)(NC(=O)CC)C(F)(F)F (stereo unspecified)	10	-6	25	0	-20	-25
Cc1ccc2nc(/C(C#N)=C\c3ccc(Oc4ccc([N+](=O)[O-])cn4)cc3)[nH]c2c1	19	-2	24	15	-18	-12
O=S(=O)(NC(=S)c1ccccc1)c1ccccc1	8	3	2	-10	1	-20
Cc1ccccc1Cn1ccc(NC(=O)c2nn(C)cc2[N+](=O)[O-])n1	-62	11	4	-15	78*	87*
CN(CC(=O)Nc1ccc(F)cc1)C(=O)c1ccncc1	-5	0	6	2	-2	2
CCOc1cc(C(=O)N2CCN(c3ccccn3)CC2)cc(OCC)c1OCC	19	-1	-4	7	10	0
O=C(NC(NC(=S)Nc1cccc(Cl)c1)C(Cl)(Cl)Cl)OCc1ccccc1 (stereo unspecified)	53*	9	-14	-1	58*	54*
C/C(=N\N1CCN(c2ccccc2)CC1)c1ccco1	-28	-14	-18	-5	-40	-20
O=C(O)C1CCCCC1C(=O)Nc1cc(C(F)(F)F)ccc1Cl (stereo unspecified)	0	-6	-32	-13	-5	9
COc1cc2cnc(CCO[C@H]3CCCCO3)cc2cc1OC	-17	-11	2	6	52*	31
COc1ccc(S(=O)(=O)N2CCN(C(=O)c3ccc(NC(C)=O)cc3)CC2)cc1	-8	-1	-24	9	-10	6
CCOc1ccc(S(=O)(=O)N2CCCCC2)cc1NC(=O)Cc1cccc(C(F)(F)F)c1	10	16	24	0	10	23
CC(C)Sc1nc(SCC(=O)NCc2ccco2)c2c3c(sc2n1)COC(C)(C)C3	-63	-24	6	-63	79*	79*
c1ccc(/N=C2\N=C(Nc3ccccn3)c3ccccc32)nc1	64*	54	84	31	-10	19
Cc1ccc(C2=NS(=O)(=O)N(C)C(C(=O)NCc3ccccc3)=C2)cc1	15	.	0	2	2	5
COc1ccc(NC(=O)c2ccc(Cl)c(S(=O)(=O)NCC3CCCO3)c2)c(OC)c1 (stereo unspecified)	11	11	4	4	6	-15
Cc1ccc(Oc2ccccc2NC(=O)CSCC(=O)Nc2cc(C)on2)cc1	14	25	67	19	24	30
C[N+]1=C(/C=C/Nc2ccccc2Cl)C(C)(C)c2ccccc21	8	4	77	4	46	26
O=C1C=CC2(O[C@H](c3ccccc3)[C@@H](c3ccccc3)O2)[C@H](Sc2ccccc2O)C1	108*	94*	96*	82*	80*	105*
Cc1cccc(Nc2nc(Cl)ncc2F)c1C	0	-10	-6	53*	-3	2
CC(C)NC(=O)CN1CCN(C(c2ccnc3ccccc23)c2nnnn2-c2ccc3c(c2)OCCO3)CC1 (stereo unspecified)	.	.	.	.	2	15
